Screening data deposited in PubChem by several laboratories.
Rows were chosen to be rich in hits. Some 1.3% of all compounds tested hit in one or more screens of this group.
SARS 3CLpro inh – SARS-CoV 3CLpro protease inhibition; P0C6X7; recombinant SARS-CoV 3CLpro, quenched FRET peptide cleavage; inhibition, % at 6 µM; 290,000 tested, 0.14% active; AID 1706; in the data active = inhibition above about 12%
VHR inh abs – blocks human VHR1 dual specificity phosphatase; 290,000 tested, 0.52% active; inhibition, % at 13.3 µM; AID 1654; recombinant VHR phosphatase, pNPP absorbance; in the data active = inhibition above about 50%
Target sequence (P51452 whole entry, looked up): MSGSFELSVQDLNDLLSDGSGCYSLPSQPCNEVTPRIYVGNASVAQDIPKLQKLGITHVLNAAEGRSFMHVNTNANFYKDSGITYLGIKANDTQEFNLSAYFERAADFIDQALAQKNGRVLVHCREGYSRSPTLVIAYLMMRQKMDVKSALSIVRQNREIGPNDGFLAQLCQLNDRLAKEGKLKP
SSB-PriA inh – blocks PriA binding to SSB C-terminal tail | AlphaScreen SSBct-PriA binding, biotinylated peptide | inhibition, % at 33 µM | 430,000 tested, 0.6% active; in the data active = inhibition mostly above about 37%, no sharp cut-off; inactive = mostly below about 20%;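 also: plate controls were negative control peptide for no effect and reference peptide for full effect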
Mtb hypoxia inh – inhibitors of hypoxia-regulated fluorescent reporter in Mycobacterium tuberculosis; M. tuberculosis hypoxia-regulated fluorescent reporter, fluorescence; 300,000 tested, 0.1% active; fluorescence inhibition, % (no concentration beside the values); in the data active = fluorescence inhibition mostly above about 23%, no sharp cut-off; inactive = mostly below about 17%
CCHF vOTU inh – CCHFV vOTU protease inhibition; inhibition, % at 11.5 µM; Pep-AMC fluorescence; 370,000 tested, 0.55% active; in the data active = inhibition above about 30%; also: 0% = vehicle wells with enzyme and 100% = no enzyme wells
Active calls of the source: *; / = not tested or not shown; + = active, no number; ! = not confirmed by another sample.

SMILES | SARS 3CLpro inh | VHR inh abs | SSB-PriA inh | Mtb hypoxia inh | CCHF vOTU inh
O=[N+]([O-])c1nn(-c2ccccc2)n(O)c1=NC1CCCCCC1 | / | / | 64* | / | /
COc1ccc(NC(=O)c2ccccc2)c([N+](=O)[O-])c1 | 1 | 5 | 4 | 8 | 6
O=C(N/N=C/c1cccc2cccnc12)c1ccncc1 | / | / | + | / | /
CCN(Cc1ccc(OC)c(COC)c1)CC1CCCN(CCc2cccc(OC)c2)C1 (stereo not given) | -5 | 54* | -10 | 9 | 12
COc1ccc(Cl)cc1C(=O)N1Cc2cncnc2C1 | / | / | -8 | / | /
c1ccc(Nc2cccc(Nc3ccccc3)c2)cc1 | 0 | -19 | 66* | -1 | -9
O=C(NCCC(O)c1cccc2ccccc12)C(=O)NCC(F)(F)F (stereo not given) | / | / | -5 | / | /
Cn1cnc(S(=O)(=O)N2CCC(S(=O)(=O)Cc3ccco3)CC2)c1 | / | / | 68* | / | /
CCCCCCCCCCCC(=O)NC(C(=O)O)C(O)c1ccccc1 (stereo not given) | 10 | -36 | 97* | 5 | 15
CS(=O)(=O)N1CCC(Oc2ccccn2)CC1 | / | / | -5 | / | /
COc1cc(C)ccc1S(=O)(=O)NCc1cccs1 | / | / | 35 | / | /
O=C(NCCn1ncc2c(=O)n(Cc3ccccc3F)cnc21)C1CC1 | / | / | 2 | / | /
CCOC(=O)c1c(NC(=O)c2ccc([N+](=O)[O-])o2)sc2c1CCN(C(C)=O)C2 | / | / | -2 | / | /
O=S(=O)(NCC1(O)CCOCC1)c1ccccc1OC(F)(F)F | / | / | -15 | / | /
Cc1ccc(C)c(N2CCN(S(=O)(=O)c3ccsc3C(=O)NCc3cccs3)CC2)c1 | / | / | 5 | / | /
COc1ccccc1-c1ccc(SCC(=O)c2ccc([N+](=O)[O-])cc2)nn1 | / | / | 13 | / | /
O=C(COc1ccc(-n2cccn2)nn1)N1CCN(c2cnnc(N3CCCC3)c2)CC1 | / | / | 0 | / | /
NNc1nc(-c2ccccc2)cc(-c2ccccc2)n1 | 1 | -4 | 1 | 3 | 8
Cc1ccc(C)c(OC(C)C(=O)Nc2ccc(S(=O)(=O)Nc3nccs3)cc2)c1 (stereo not given) | -3 | 38 | 5 | 1 | 11
CCCNC(=O)c1ccc2nc(N)sc2c1 | / | / | 87* | / | /
CCC(=O)c1ccc(OCC(O)CNCCc2ccc(Cl)cc2)cc1 (stereo not given) | 3 | 7 | 40* | 9 | -7
COCCN(Cc1ccncc1)S(=O)(=O)c1cccc(Cl)c1C | / | / | -4 | / | /
CS(=O)(=O)N1CCN(C(=O)c2cc3n(n2)CCCO3)CC1 | / | / | -1 | / | /
S=C(NNc1ccnc2cc(Cl)ccc12)Nc1ccccc1Cl | 7 | 2 | 40* | -1 | -6
CNC(=O)Cc1ccc(-n2c(=O)c3ccccc3n(CC(=O)Nc3ccc(C)cc3Cl)c2=O)cc1 | / | / | -12 | / | /
SMILES | SARS 3CLpro inh | VHR inh abs | SSB-PriA inh | Mtb hypoxia inh | CCHF vOTU inh
COc1ccc(N2CCN(Cc3cc4c(cc3Br)OCCO4)CC2)cc1 | 1 | 6 | 35 | -1 | 4
C=C1CSc2nc(=O)c3c4c(sc3n21)CCC4 | / | 19 | 0 | 43* | 7
O=C(CSc1ccc(-c2ccccn2)nn1)Nc1cccc(F)c1 | 1 | 19 | 55* | 8 | -7
Cc1cc(NC(=O)c2n[nH]nc2-c2ccc(F)cc2)no1 | / | / | -13 | / | /
CC/C(=N\NC(=O)Cc1ccc(Br)cc1)c1cccs1 | 0 | 50* | / | / | 7
Cc1cc(NC(=O)c2cc3ccccc3o2)n(C(C)C)n1 | / | / | -2 | / | /
COC(=O)[C@]12C[C@H](CC(=O)NCc3cccc(C(F)(F)F)c3)C(=O)N(Cc3cccc4ccccc34)C1=C[C@H](C(C)C)O[C@@H]2C1CC1 | / | / | / | / | 21
NS(=O)(=O)c1ccc(CNC(=O)NC2(c3ccccc3)CC2)cc1 | -1 | 50* | -17 | 14 | -2
COc1ccc(CCNC(=O)c2cc(-c3ccccn3)nc3ccccc23)cc1 | / | / | 4 | 30* | 7
COc1ccc(-n2c(SCC(=O)Nc3cc(C)on3)nc3c(c2=O)SCC3)cc1OC | -3 | 57* | -10 | 0 | -7
Cc1ccc(S(=O)(=O)N2CCc3ccc(NC(=O)c4cccc(F)c4)cc3C2)cc1 | / | / | 13 | / | /
O=[N+]([O-])c1cc([N+](=O)[O-])c(Oc2cccc3c2CCCC3)cc1NN1CCCCC1 | / | / | -5 | 20 | 2
CN1CCCc2cc(CCNS(=O)(=O)c3cccs3)ccc21 | / | / | 71* | / | /
O=C(NN=Cc1cccc2ccccc12)c1ccncc1 | / | / | 0 | / | /
O=c1nc(-c2ccccc2)c2cc(SC(F)F)ccc2[nH]1 | -2 | 53* | 0 | 8 | -17
O=[N+]([O-])c1nn(-c2ccc(Cl)cc2)n(O)c1=NCc1cccnc1 | 5 | 10 | 15 | / | 2
O=C(CSc1cccc2cccnc12)Nc1cc(Cl)cc(Cl)c1 | / | / | 57* | / | /
Cc1cc(OC2CCN(C(=O)C3(c4ccccc4)CCOCC3)CC2)cc(=O)o1 | / | / | 23* | / | /
COC(=O)c1ccc(C2C(=C(O)c3cccc(OC)c3)C(=O)C(=O)N2CCCN(C)C)cc1 (stereo not given) | / | / | -15 | / | /
Cc1cc2cc(CNC(=S)NCc3ccccc3)ccc2n1C | 1 | 6 | 75* | 9 | -3
C=CCn1c(=NC(=O)c2ccc([N+](=O)[O-])o2)sc2cccc(OC)c21 | / | / | -5 | / | /
Nc1nc2ccc(C(=O)O)cc2s1 | / | / | 89*! | / | /
COc1ccccc1-c1nc(C#N)c(N2CCN(Cc3ccccc3)CC2)o1 | 2 | -8 | 41* | 8 | -7
S=C(Nc1ccccc1)c1ccccn1 | -2 | 0 | 72* | 11 | 7
CCOc1ccc(C(=O)Nc2ccc(-c3csc(C)n3)cc2)cc1 | / | / | 0 | / | /
SMILES | SARS 3CLpro inh | VHR inh abs | SSB-PriA inh | Mtb hypoxia inh | CCHF vOTU inh
COc1ccc(N(C(C)C(=O)N2CCC(Cc3ccccc3)CC2)S(C)(=O)=O)cc1 (stereo not given) | -3 | 27 | 55* | 8 | 9
CC[C@@](CNS(=O)(=O)c1ccccc1OC)(OC)c1ccccc1 | / | / | -2 | / | /
CCc1ccc(NSc2ccccc2[N+](=O)[O-])cc1 | 1 | -1 | 65* | 2 | 7
CCc1nnc(NN=Cc2c(C)[nH]c3ccccc23)n1N | / | / | 31 | 9 | /
COCCN=c1scc(-c2cc(OC)ccc2OC)n1N=Cc1c[nH]c2ccccc12 | / | / | 66* | 4 | /
CCOC(=O)N1CCN(C(=O)CC(=O)Nc2ccc3nc4n(c(=O)c3c2)CCCCC4)CC1 | 1 | 22 | 30 | 13 | -2
COc1ccc(Cc2nnc(SCC(=O)Nc3ccc(C)cc3)n(N)c2=O)cc1 | / | / | -1 | -9 | 30*
COC(CNC(=O)c1ccc(N2CCc3ccccc32)c([N+](=O)[O-])c1)OC | 7 | 4 | 48* | -5 | -3
CCOC(=O)N1CCN(S(=O)(=O)c2cn(C)c(=O)n(C)c2=O)CC1 | -6 | 52* | 2 | 2 | -1
COC(=O)C1=C(c2ccccc2OCc2ccccc2)C[C@@H]2CC[C@H]1N2C(=O)NCc1ccc(N(C)C)cc1 | / | / | 53* | -11 | 5
